According to PubChem BioAssay AID1159580 (chemical genetic matrix, 2015):
The whole screen tested about 5,500 compounds, of which about 2,000 (36%) were called active. Inconclusive results (about 18%) are left out. Cut-off read from the data, not from the text of the source: active = normalized growth mostly below about 0.91 (no sharp cut-off); inconclusive = no clear call, values can overlap the other calls; inactive = mostly above about 0.92. Some of the results follow.

Test: chemical genetic growth profiling, strain panel (AID 1159580);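 note: tested at 20 µM; growth read once vehicle control cultures reached saturation at 30 °C; 1 = growth at the plate median or of vehicle wells; lower values mean less growth of the strain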
Settings: growth OD

Measured: normalized growth

CC(NCCC(c1ccccc1)c1ccccc1)c1ccccc1 (configuration not stated)
active: S. cerevisiae deletion strains, locus YJR075W, strain HOC1, hits give low values 0.875 | S. cerevisiae deletion strains, locus YLR370C, strain arc18, hits give low values 0.822 | S. cerevisiae deletion strains, locus YML120C, strain ndi1, hits give low values 0.886 | S. cerevisiae deletion strains, locus YMR058W, strain fet3, hits give low values 0.849 | S. cerevisiae deletion strains, locus YMR231W, strain pep5, hits give low values 0.731 | S. cerevisiae deletion strains, locus YNL209W, strain ssb2, hits give low values 0.888 | S. cerevisiae deletion strains, locus YOL006C, strain TOP1, hits give low values 0.468 | S. cerevisiae deletion strains, locus YOR001W, strain rrp6, hits give low values 0.887 | S. cerevisiae deletion strains, locus YOR070C, strain gyp1, hits give low values 0.908 | S. cerevisiae deletion strains, locus YOR083W, strain WHI5, hits give low values 0.846 | S. cerevisiae deletion strains, locus YOR106W, strain vam3, hits give low values 0.618 | S. cerevisiae deletion strains, locus YOR136W, strain idh2, hits give low values 0.907 | S. cerevisiae deletion strains, locus YOR270C, strain vph1, hits give low values 0.375 | S. cerevisiae deletion strains, locus YOR290C, strain snf2, hits give low values 0.837 | S. cerevisiae deletion strains, locus YPL051W, strain arl3, hits give low values 0.767 | S. cerevisiae deletion strains, locus YPR163C, strain tif3, hits give low values 0.872
inactive: S. cerevisiae deletion strains, locus YKL009W, strain mrt4, hits give low values 0.944 | S. cerevisiae deletion strains, locus YKL068W, hits give low values 0.981 | S. cerevisiae deletion strains, locus YKL085W, strain MDH1 (second series), hits give low values 0.985 | S. cerevisiae deletion strains, locus YKL085W, strain MDH1, hits give low values 0.985 | S. cerevisiae deletion strains, locus YKL160W, strain elf1, hits give low values 0.908 | S. cerevisiae deletion strains, locus YKL190W, strain CNB1, hits give low values 0.988 | S. cerevisiae deletion strains, locus YKR001C, strain vps1, hits give low values 0.936 | S. cerevisiae deletion strains, locus YKR026C, strain gcn3, hits give low values 1.01 | S. cerevisiae deletion strains, locus YKR091W, strain srl3, hits give low values 1 | S. cerevisiae deletion strains, locus YLL001W, strain dnm1, hits give low values 0.945 | S. cerevisiae deletion strains, locus YLL026W, hits give low values 0.981 | S. cerevisiae deletion strains, locus YLL041C, strain sdh2, hits give low values 0.997 | S. cerevisiae deletion strains, locus YLR027C, strain aat2, hits give low values 0.934 | S. cerevisiae deletion strains, locus YLR039C, strain RIC1, hits give low values 1.28 | S. cerevisiae deletion strains, locus YLR058C, strain SHM2, hits give low values 0.958 | S. cerevisiae deletion strains, locus YLR102C, strain apc9, hits give low values 0.985 | S. cerevisiae deletion strains, locus YLR113W, strain HOG1, hits give low values 1.01 | S. cerevisiae deletion strains, locus YLR221C, strain rsa3, hits give low values 0.937 | S. cerevisiae deletion strains, locus YLR258W, strain gsy2, hits give low values 0.974 | S. cerevisiae deletion strains, locus YLR262C, strain YPT6 (second series), hits give low values 0.986 | S. cerevisiae deletion strains, locus YLR262C, strain YPT6, hits give low values 1.16 | S. cerevisiae deletion strains, locus YLR268W, strain sec22, hits give low values 0.989 | S. cerevisiae deletion strains, locus YLR320W, strain mms22, hits give low values 0.898 | S. cerevisiae deletion strains, locus YLR330W, strain CHS5, hits give low values 0.992 | S. cerevisiae deletion strains, locus YLR342W, strain FKS1 (second series), hits give low values 0.885 | S. cerevisiae deletion strains, locus YLR342W, strain FKS1, hits give low values 0.993 | S. cerevisiae deletion strains, locus YLR357W, strain rsc2, hits give low values 1 | S. cerevisiae deletion strains, locus YLR371W, strain rom2, hits give low values 0.97 | S. cerevisiae deletion strains, locus YLR384C, strain iki3, hits give low values 1 | S. cerevisiae deletion strains, locus YLR418C, strain cdc73, hits give low values 0.857 | S. cerevisiae deletion strains, locus YML016C, strain PPZ1, hits give low values 0.977 | S. cerevisiae deletion strains, locus YML032C, strain rad52, hits give low values 0.937 | S. cerevisiae deletion strains, locus YML124C, strain tub3, hits give low values 0.991 | S. cerevisiae deletion strains, locus YMR078C, strain ctf18, hits give low values 0.99 | S. cerevisiae deletion strains, locus YMR125W, strain sto1, hits give low values 0.946 | S. cerevisiae deletion strains, locus YMR129W, hits give low values 0.997 | S. cerevisiae deletion strains, locus YMR205C, strain PFK2, hits give low values 0.963 | S. cerevisiae deletion strains, locus YMR223W, strain ubp8, hits give low values 0.933 | S. cerevisiae deletion strains, locus YMR263W, strain SAP30, hits give low values 0.942 | S. cerevisiae deletion strains, locus YMR307W, strain GAS1, hits give low values 0.986 | S. cerevisiae deletion strains, locus YNL067W, strain RPL9B, hits give low values 0.948 | S. cerevisiae deletion strains, locus YNL071W, strain lat1, hits give low values 0.953 | S. cerevisiae deletion strains, locus YNL128W, strain TEP1, hits give low values 0.884 | S. cerevisiae deletion strains, locus YNL153C, strain GIM3, hits give low values 0.921 | S. cerevisiae deletion strains, locus YNL183C, strain NPR1, hits give low values 0.933 | S. cerevisiae deletion strains, locus YNL233W, strain BNI4, hits give low values 0.927 | S. cerevisiae deletion strains, locus YNL248C, strain rpa49, hits give low values 0.904 | S. cerevisiae deletion strains, locus YNL250W, strain rad50, hits give low values 0.943 | S. cerevisiae deletion strains, locus YNL271C, strain bni1, hits give low values 0.99 | S. cerevisiae deletion strains, locus YNL298W, strain CLA4, hits give low values 0.974 | S. cerevisiae deletion strains, locus YNL307C, strain MCK1, hits give low values 0.974 | S. cerevisiae deletion strains, locus YNL322C, strain KRE1 (second series), hits give low values 1.03 | S. cerevisiae deletion strains, locus YNL322C, strain KRE1, hits give low values 0.97 | S. cerevisiae deletion strains, locus YNR049C, strain mso1, hits give low values 1 | S. cerevisiae deletion strains, locus YNR052C, strain pop2, hits give low values 0.92 | S. cerevisiae deletion strains, locus YOL012C, strain htz1 0.924 | S. cerevisiae deletion strains, locus YOL147C, strain pex11, hits give low values 1 | S. cerevisiae deletion strains, locus YOR061W, strain CKA2, hits give low values 0.938 | S. cerevisiae deletion strains, locus YOR069W, strain VPS5, hits give low values 0.986 | S. cerevisiae deletion strains, locus YOR080W, strain dia2, hits give low values 1 | S. cerevisiae deletion strains, locus YOR144C, strain elg1, hits give low values 0.989 | S. cerevisiae deletion strains, locus YOR184W, strain ser1, hits give low values 1.01 | S. cerevisiae deletion strains, locus YOR231W, strain MKK1, hits give low values 0.992 | S. cerevisiae deletion strains, locus YOR265W, strain rbl2, hits give low values 1 | S. cerevisiae deletion strains, locus YOR316C, strain cot1, hits give low values 0.98 | S. cerevisiae deletion strains, locus YPL055C, strain LGE1, hits give low values 0.782 | S. cerevisiae deletion strains, locus YPL078C, strain atp4, hits give low values 0.939 | S. cerevisiae deletion strains, locus YPL106C, strain sse1, hits give low values 1.08 | S. cerevisiae deletion strains, locus YPL240C, strain hsp82, hits give low values 0.999 | S. cerevisiae deletion strains, locus YPL241C, strain CIN2, hits give low values 0.985 | S. cerevisiae deletion strains, locus YPL256C, strain CLN2, hits give low values 0.972 | S. cerevisiae deletion strains, locus YPR119W, strain clb2, hits give low values 0.994 | S. cerevisiae deletion strains, locus YPR141C, strain kar3, hits give low values 0.969 | S. cerevisiae deletion strains, locus YPR167C, strain met16, hits give low values 0.977 | S. cerevisiae deletion strains, strain wtn01, hits give low values 0.964 | S. cerevisiae strains, strain wild type, hits give low values 0.974
